Screens: PubChem, several laboratories
Hits are enriched below; roughly 4.2% of the tested compounds scored in any of these assays.
PfHsp90 yeast 2: growth inhibition of PfHsp90-expressing yeast, primary screen, antimalarial PfHsp90 inhibitor project, S. cerevisiae, BacTiter-Glo luminescence, single point, set 2; BacTiter-Glo ATP, 48 h; yeast lacking PDR1 and PDR3 efflux regulators; inhibition, % at 9.4 µM; hit rate 0.32% among 310,000;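 active = every replicate shows inhibition above about 80%, whatever the replicate mean, limit read from the data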;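 note: 0% = DMSO neutral controls and 100% = 20 µM radicicol positive controls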
TIM10 inh: growth inhibitors of isogenic TIM10 control yeast, primary screen, counter-screen for tim10-1 yeast inhibitor project, luminescence, uHTS; S. cerevisiae TIM10 strain growth, BacTiter-Glo luminescence, 24 h; inhibition, % at 10 µM; hit rate 1.4% among 330,000;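 active = inhibition of 40% or more at the single tested concentration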;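 note: wild-type TIM10 isogenic control strain grown at permissive 25 °C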
tim10-1 inh: growth inhibitors of tim10-1 mutant yeast, primary screen, luminescence, uHTS; hit rate 2.2% among 330,000; inhibition, % at 20 µM; S. cerevisiae tim10-1 ts strain growth, BacTiter-Glo, 24 h;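 active = inhibition of at least 40%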;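 note: mutant grown at 25 °C; 0% = DMSO wells with yeast and 100% = wells holding no yeast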
NLRP3 yeast inh: NALP3 inflammasome inhibitors in reconstituted yeast, primary screen, luminescence, uHTS | hit rate 0.39% among 330,000 | inhibition, % at 10 µM | Yeast reconstituted NLRP3/ASC/caspase-1, beta-gal luminescence, 24 h | AID 2825, 2010;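 active = inhibition of 50% or more; inactive = inhibition below 50%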;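 note: plate controls were induced DMSO wells for no effect and uninduced yeast grown without galactose for full effect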
tim23-1 inh: growth inhibitors of tim23-1 mutant yeast, primary screen, luminescence, uHTS; S. cerevisiae tim23-1 growth, BacTiter-Glo luminescence, 24 h; inhibition, % at 20 µM; hit rate 1.3% among 330,000;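 active = growth inhibition of the mutant yeast at or above 50%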;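 note: temperature-sensitive mutant grown at 25 °C; plate controls were DMSO-treated mutant yeast for no effect and medium wells lacking yeast for full effect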
NALP1 yeast inh: NALP1 inflammasome inhibitors in reconstituted yeast, colorimetric, S. cerevisiae, triplicate retest; inhibition, % at 10 µM; hit rate 0.61% among 280,000; S. cerevisiae NALP1/ASC/caspase-1 growth, X-gal OD620, 72 h; in the data active = inhibition mostly above about 24%, no sharp cut-off; inactive = mostly below about 32%
NALP3 yeast conf: NALP3 inhibitors retested in yeast, confirmation, luminescence, single concentration | shares compounds with NLRP3 yeast inh | inhibition, % at 10 µM | hit rate 81% among 1,300 | yeast expressing human NALP3; in the data active = inhibition above about 48%
Casp1 ASC ctr: CASP1-PYCARD signaling inhibition in yeast, confirmatory test, counterassay for NLRP3 inhibitor program, one-dose | shares compounds with NLRP3 yeast inh | yeast expressing Caspase-1-ASC, luminescence counter screen | inhibition, % at 10 µM | hit rate 66% among 1,000
NALP3 retest: NALP3 inhibitors in yeast, repeat test, confirmation, luminescence, single concentration, retest | shares compounds with NLRP3 yeast inh | yeast expressing human NALP3, luminescence read-out | inhibition, % at 10 µM | hit rate 53% among 1,000
* marks the source's active call; other numbers are inactive results; . = no result shown. Cut-off read from the data, not from the text of the source, unless noted: active = inhibition above about 50%; inactive = the rest.

SMILES	PfHsp90 yeast 2	TIM10 inh	tim10-1 inh	NLRP3 yeast inh	tim23-1 inh	NALP1 yeast inh	NALP3 yeast conf	Casp1 ASC ctr	NALP3 retest
Cc1ccc2c(c1)c1c(n2C)C(=O)CCC1	-2	-1	-3	54*	4	7	56*	63*	52*
Cc1c(NC(=O)CSc2nnc(C(C)N(C)C)n2-c2ccccc2)c(=O)n(-c2ccccc2)n1C (stereo not given)	14	.	.	.	.	.	.	.	.
CN(C)c1ccc(NC(=O)CN2CCN(CC(=O)Nc3ccc(F)cc3)CC2)cc1	.	-5	8	8	14	37	.	.	.
OCCCn1c(C2CCCN2c2nc(-c3ccc(F)cc3)cs2)nc2cc(Cl)c(N3CCCCC3)cc21 (stereo not given)	3	-10	-14	6	-9	.	.	.	.
O=C(Nc1ccccc1)c1cc2ccccc2o1	0	-5	-9	52*	35	5	51*	53*	53*
CC(C)(C)c1csc(N/N=C/c2cccnc2)n1	11	19	19	58*	18	24	68*	76*	56*
O=C(CSc1nc2ccccc2c(=O)n1Cc1ccccc1)Nc1ccc(Br)cc1C(=O)O	-11	-4	18	4	20	2	.	.	.
CCCSc1nnc(Sc2nnnn2-c2ccccc2)s1	-34	-17	25	58*	39	13	66*	60*	46
Cc1ccc(Sc2cc(C)nc(-c3ccccn3)n2)cc1	-13	24	22	51*	46	.	43	65*	49
C[C@@H]1COC(=O)[C@H](CC(=O)OC(C)(C)C)C/C=C\C[C@@H](CC(=O)N[C@H](CO)Cc2ccccc2)C(=O)N1	11	6	-12	-1	-3	.	.	.	.
N#Cc1nc(COc2ccccc2)oc1N1CCCC1	3	-22	3	75*	8	15	49*	79*	64*
Cc1ccccc1C(=O)Nc1nnc(SC(C)C)s1	-11	22	-1	51*	36	-15	38	71*	63*
COc1ccc(-c2cc(C(=O)Nc3c(C)n(C)n(-c4ccccc4)c3=O)no2)cc1	3	-2	3	-3	6	1	.	.	.
C=CCc1c(C)nc(C)nc1N/N=C/c1ccccc1O	51	35	13	55*	38	42	57*	38	55*
CCNC(=O)COC(=O)c1csc2c1CCCC2	28	-31	6	56*	16	32	24	.	.
CC(C)(C)[C@@H]1COC(=O)[C@H](Cc2ccc(F)cc2)CC/C=C\C[C@@H](CC(=O)NCCO)C(=O)N1	10	0	0	-2	0	.	.	.	.
COc1cccc(NS(=O)(=O)c2ccc(Br)s2)c1	29	-13	22	53*	9	9	63*	47	30
O=[N+]([O-])c1ccc(/C=N/Nc2nc(N3CCOCC3)nc(N3CCOCC3)n2)cc1	.	-5	7	2	-1	3	.	.	.
CCc1nnc(NC(=O)CSc2ccc(-c3ccc(-n4cccn4)cc3)nn2)s1	.	-2	-3	-2	-5	.	.	.	.
CCn1c(COc2ccc(C)cc2)nc2ccccc21	-4	1	29	65*	41	10	79*	.	.
O=C(Nc1cccnc1)c1cc(-c2ccc(Cl)cc2Cl)on1	-11	-2	8	2	5	8	.	.	.
O=C(NC(=S)/C(=C1\CCCCCN1)[N+](=O)[O-])c1ccccc1	22	-9	-15	59*	7	.	54*	64*	44
COc1ccc(C2(C(=O)c3ccccc3)C(=O)c3ccccc3C2=O)cc1	3	10	10	17	35	8	.	.	.
O=C(Nc1ccc(Nc2ccccc2)cc1)C(Cl)(Cl)Cl	12	29	-53	61*	43	36	68*	.	.
Cc1ccc(NN2C(=O)C=C(c3ccccc3)C2=O)cc1	.	9	-5	83*	36	-25	72*	96*	62*
SMILES	PfHsp90 yeast 2	TIM10 inh	tim10-1 inh	NLRP3 yeast inh	tim23-1 inh	NALP1 yeast inh	NALP3 yeast conf	Casp1 ASC ctr	NALP3 retest
O=C(Nc1ccc2c(c1)OCO2)Nc1ccccn1	0	10	15	53*	11	22	61*	.	.
Oc1ccc(Br)cc1-c1cc(-c2ccccc2Cl)[nH]n1	-25	17	17	-10	17	16	.	.	.
CCOC(=O)c1cnc(SC)nc1N1CCCC1	31	-20	-22	56*	2	3	52*	56*	42
O=C(NNC(=O)c1ccc(Oc2ccc(C3SCCS3)cc2)o1)c1ccc(Cl)cc1	3	-5	0	53*	1	.	34	.	.
O=C1/C(=C/c2ccccn2)SC(=S)N1c1cccc(O)c1	-9	23	23	81*	9	.	74*	80*	51*
C[C@H](NC(=O)c1ccc(Cl)cc1)C(=O)OCn1nnc2ccccc2c1=O	.	-29	-12	-8	7	.	.	.	.
O=S(=O)(c1cccc(Br)c1)N1CCN(CCc2ccccc2)CC1	-3	-1	34	53*	25	-7	71*	52*	49
CCN(CC)C(=O)CSc1nnc2nnc3cc(OC)ccc3n12	.	5	-14	15	-4	4	.	.	.
Cc1ccc(-n2c(-c3ccccc3)c[nH]c2=S)cc1	3	-20	-6	56*	12	-3	28	.	.
COc1ccc(C2=CC(c3ccco3)n3ncnc3N2)cc1 (stereo not given)	2	15	24	27	15	14	.	.	.
COc1ccccc1NC(=O)C(C)OC(=O)CCSc1ccc(F)cc1 (stereo not given)	-9	-15	-12	8	2	.	.	.	.
c1ccc(-c2nc(-c3ccccn3)no2)cc1	41	3	-3	12	19	-66	.	.	.
COc1ccc2nc(C)cc(N3CCC(C(N)=O)CC3)c2c1	-38	-8	11	-8	-4	7	.	.	.
O=C(Nc1ccccc1C(=O)N/N=C/c1ccco1)c1ccc(Cl)cc1	11	22	39	-11	40	20	.	.	.
O=C(COC(=O)c1ccc2c(c1)C(=O)N(Cc1ccncc1)C2=O)Nc1cccc2ccccc12	1	-2	-13	8	10	9	.	.	.
O=C(Nc1ccc2c(c1)oc1ccccc12)c1cccnc1	39	21	-19	74*	44	-2	60*	44	40
CC(C(=O)NCCC1=CCCCC1)c1ccc([N+](=O)[O-])cc1 (stereo not given)	14	-6	17	51*	-14	3	61*	48	29
Cc1cccc(NC(=O)c2ccccc2O)c1C	-35	-9	-8	57*	7	12	57*	52*	59*
CC(=O)OCC(=O)C1CCC2C3CC=C4CC(O)CCC4(C)C3CCC12C (stereo not given)	-2	23	21	74*	30	.	81*	77*	66*
Cc1nc2ccc(Cl)cc2[nH]1	14	.	.	.	.	.	.	.	.
O=C(C=Cc1cccc(O)c1)c1ccccc1O	104*	.	.	.	.	.	.	.	.
